# Results as given in PubChem BioAssay (NCI).
# Compounds without any hit were thinned out: in the full panel of roughly 79,000, 15% have a hit. Unmarked numbers belong to inactive results. Active and inactive are the calls of the source. Rule as the data show it: active = growth inhibition above about 70%; inactive = the rest.
# Tests used:
# [1] = NCI Yeast Anticancer Drug Screen. Data for the wt2 strain (AID 169);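 also: 0% = growth of vehicle-treated yeast cultures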; conditions: S. cerevisiae wt2 strain growth inhibition, hits give high values
# Outline: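 Against vehicle-treated controls, the growth of yeast exposed to each compound was compared, and the inhibition was recorded.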
# [2] = NCI Yeast Anticancer Drug Screen. Data for the mlh1 strain (AID 171);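 also: 0% = growth of vehicle-treated control cultures of the same strain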; conditions: S. cerevisiae mlh1 strain growth inhibition, hits give high values
# Outline: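 Measured: yeast growth. Reference: vehicle-treated controls. Organism: strain with a defined alteration affecting DNA damage repair or cell cycle control, treated with compound.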
# [3] = NCI Yeast Anticancer Drug Screen. Data for the sgs1 strain (AID 173);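 also: 0% = growth of vehicle-only control cultures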; conditions: S. cerevisiae sgs1 mutant, hits give high values
# Outline: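 Each compound was added to cultures of the altered yeast strain. Growth was recorded, and inhibition was derived by comparison with vehicle controls.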
# [4] = NCI Yeast Anticancer Drug Screen. Data for the mlh1 rad18 strain (AID 175); conditions: S. cerevisiae mlh1 rad18 strain growth inhibition, hits give high values
# Outline: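 Genetically defined yeast (DNA repair-deficient) exposed to compounds; growth inhibition determined relative to vehicle.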
# [5] = NCI Yeast Anticancer Drug Screen. Data for the rad18 strain (AID 177); conditions: S. cerevisiae rad18 mutant growth inhibition, hits give high values
# Outline: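 Vehicle-treated cultures served as the baseline for scoring compound-induced growth inhibition in DNA-repair-mutant yeast.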
# [6] = NCI Yeast Anticancer Drug Screen. Data for the rad52 strain (AID 147);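 also: 0% = growth of vehicle-treated control cultures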; conditions: S. cerevisiae rad52 mutant growth inhibition, hits give high values
# Outline: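 The repair-mutant yeast strain was incubated with compounds, then growth was read and inhibition derived relative to vehicle.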
# [7] = NCI Yeast Anticancer Drug Screen. Data for the wt1 strain (AID 149);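 also: 0% = growth of vehicle-treated wt1 cultures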; conditions: S. cerevisiae wt1 strain (SPY 50644) growth inhibition, hits give high values
# Outline: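 The wt1 strain was treated with compounds, and growth was compared with vehicle-treated cultures to give inhibition.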
# [8] = NCI Yeast Anticancer Drug Screen. Data for the rad50EPP+ strain (AID 151);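 also: 0% = growth of vehicle-treated control cultures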; conditions: S. cerevisiae rad50 mutant strain, hits give high values
# Outline: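 Vehicle-normalised growth inhibition; rad50EPP+ yeast strain, altered in DNA damage repair, compound-treated.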
# [9] = NCI Yeast Anticancer Drug Screen. Data for the mgt1 strain (AID 153); conditions: S. cerevisiae mgt1 mutant growth inhibition, hits give high values
# Outline: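 Vehicle-normalized growth inhibition is determined in mgt1 yeast, a strain selected for a defined alteration in DNA repair or cell cycle control.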
# [10] = NCI Yeast Anticancer Drug Screen. Data for the rad50 strain (AID 155);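 also: 0% = growth of vehicle-only cultures of the same strain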; conditions: S. cerevisiae rad50 strain growth inhibition, hits give high values
# Outline: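 Cells are treated with compound, grown, and their growth is then scored against vehicle-only cultures of the same repair-deficient yeast strain.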
# [11] = NCI Yeast Anticancer Drug Screen. Data for the mec2-1 strain (AID 157); conditions: S. cerevisiae mec2-1 strain, hits give high values
# Outline: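 Mutant yeast (mec2-1) grown with compound; growth inhibition relative to vehicle control reported.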
# [12] = NCI Yeast Anticancer Drug Screen. Data for the rad14 strain (AID 159);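 also: 0% = growth of vehicle-treated control cultures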; conditions: S. cerevisiae rad14 strain growth inhibition, hits give high values
# Outline: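 Readout: yeast growth inhibition, referenced to vehicle-only cultures. Strain bears a defined alteration in DNA damage repair.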
# [13] = NCI Yeast Anticancer Drug Screen. Data for the sgs1 mgt1 strain (AID 161);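 also: 0% = growth of cultures given vehicle only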; conditions: S. cerevisiae sgs1 mgt1 strain, hits give high values
# Outline: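 This yeast growth screen uses a strain with defined DNA-repair lesions; compound-treated growth is compared with vehicle-treated growth.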
# [14] = NCI Yeast Anticancer Drug Screen. Data for the CLN2oe strain (AID 163);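 also: 0% = growth of vehicle-only control cultures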; conditions: S. cerevisiae CLN2oe strain, hits give high values
# Outline: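 Compounds are applied to yeast harbouring a defined cell-cycle control change; reduced growth compared with vehicle-treated controls gives the value.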
# [15] = NCI Yeast Anticancer Drug Screen. Data for the cln2 rad14 strain (AID 165);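 also: 0% = growth equal to vehicle treated cultures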; conditions: S. cerevisiae cln2 rad14 strain, hits give high values
# Outline: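 Readout is yeast growth inhibition versus vehicle-treated controls, using a strain with cln2 and rad14 alterations exposed to compound.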
# [16] = NCI Yeast Anticancer Drug Screen. Data for the bub3 strain (AID 167); conditions: S. cerevisiae bub3 mutant strain, hits give high values
# Outline: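 Part of a panel of yeast mutants defective in DNA damage repair or cell cycle regulation. Each strain is grown with compound, and inhibition is calculated relative to solvent-treated cultures.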
# [17] = at 5.0 µM (retest, dose inferred, filed as 0.5)
# [18] = at 50.0 µM (retest, dose inferred, filed as 5.0)
compound,measurement,setting,value
COP(=O)(OC)/C(=C\C1=CN(C(c2ccccc2)(c2ccccc2)c2ccccc2)CN1)NC=O,growth inhibition,[1]; at 1.2 µM,-10%
same,growth inhibition,[1]; at 3.7 µM,-13%
same,growth inhibition,[1]; at 11.0 µM,-6%
same,growth inhibition,[1]; at 33.0 µM,34%
same,growth inhibition,[1]; at 100.0 µM,96% (active)
same,growth inhibition,[2]; at 1.2 µM,1%
same,growth inhibition,[2]; at 3.7 µM,-13%
same,growth inhibition,[2]; at 11.0 µM,-8%
same,growth inhibition,[2]; at 33.0 µM,71% (active)
same,growth inhibition,[2]; at 100.0 µM,96% (active)
same,growth inhibition,[3]; at 1.2 µM,13%
same,growth inhibition,[3]; at 3.7 µM,20%
same,growth inhibition,[3]; at 11.0 µM,12%
same,growth inhibition,[3]; at 33.0 µM,79% (active)
same,growth inhibition,[3]; at 100.0 µM,97% (active)
same,growth inhibition,[4]; [17],-22%
same,growth inhibition,[4]; [18],-8%
same,growth inhibition,[4]; at 50.0 µM,97% (active)
same,growth inhibition,[5]; at 1.2 µM,-7%
same,growth inhibition,[5]; at 3.7 µM,-18%
same,growth inhibition,[5]; at 11.0 µM,-13%
same,growth inhibition,[5]; at 33.0 µM,40%
same,growth inhibition,[5]; at 100.0 µM,95% (active)
Nc1ccccc1CC(O)C(=O)O (stereo unspecified),growth inhibition,[6]; at 1.2 µM,0%
same,growth inhibition,[6]; at 3.7 µM,5%
same,growth inhibition,[6]; at 11.0 µM,14%
same,growth inhibition,[6]; at 33.0 µM,53%
same,growth inhibition,[6]; at 100.0 µM,88% (active)
same,growth inhibition,[7]; at 1.2 µM,2%
same,growth inhibition,[7]; at 3.7 µM,3%
same,growth inhibition,[7]; at 11.0 µM,13%
same,growth inhibition,[7]; at 33.0 µM,42%
same,growth inhibition,[7]; at 100.0 µM,90% (active)
same,growth inhibition,[8]; at 1.2 µM,-2%
same,growth inhibition,[8]; at 3.7 µM,1%
same,growth inhibition,[8]; at 11.0 µM,-1%
same,growth inhibition,[8]; at 33.0 µM,2%
same,growth inhibition,[8]; at 100.0 µM,4%
same,growth inhibition,[9]; at 1.2 µM,4%
same,growth inhibition,[9]; at 3.7 µM,-1%
same,growth inhibition,[9]; at 11.0 µM,14%
same,growth inhibition,[9]; at 33.0 µM,74% (active)
same,growth inhibition,[9]; at 100.0 µM,95% (active)
same,growth inhibition,[10]; at 1.2 µM,3%
same,growth inhibition,[10]; at 3.7 µM,13%
same,growth inhibition,[10]; [17],-15%
same,growth inhibition,[10]; at 11.0 µM,27%
same,growth inhibition,[10]; at 33.0 µM,85% (active)
same,growth inhibition,[10]; [18],94% (active)
same,growth inhibition,[10]; at 50.0 µM,93% (active)
same,growth inhibition,[10]; at 100.0 µM,95% (active)
same,growth inhibition,[11]; at 1.2 µM,0%
same,growth inhibition,[11]; at 3.7 µM,8%
same,growth inhibition,[11]; [17],3%
same,growth inhibition,[11]; at 11.0 µM,14%
same,growth inhibition,[11]; at 33.0 µM,30%
same,growth inhibition,[11]; [18],74% (active)
same,growth inhibition,[11]; at 50.0 µM,52.1%
same,growth inhibition,[11]; at 100.0 µM,90% (active)
same,growth inhibition,[12]; at 1.2 µM,-3%
same,growth inhibition,[12]; at 3.7 µM,6%
same,growth inhibition,[12]; at 11.0 µM,24%
same,growth inhibition,[12]; at 33.0 µM,91% (active)
same,growth inhibition,[12]; at 100.0 µM,97% (active)
same,growth inhibition,[13]; [17],-6%
same,growth inhibition,[13]; [18],95% (active)
same,growth inhibition,[13]; at 50.0 µM,94.5% (active)
same,growth inhibition,[14]; at 1.2 µM,5%
same,growth inhibition,[14]; at 3.7 µM,9%
same,growth inhibition,[14]; at 11.0 µM,13%
same,growth inhibition,[14]; at 33.0 µM,25%
same,growth inhibition,[14]; at 100.0 µM,42%
same,growth inhibition,[15]; [17],-2%
same,growth inhibition,[15]; [18],14%
same,growth inhibition,[15]; at 50.0 µM,13.6%
same,growth inhibition,[16]; at 1.2 µM,5%
same,growth inhibition,[16]; at 3.7 µM,-14%
same,growth inhibition,[16]; [17],-17%
same,growth inhibition,[16]; at 11.0 µM,9%
same,growth inhibition,[16]; at 33.0 µM,70% (active)
same,growth inhibition,[16]; [18],90% (active)
same,growth inhibition,[16]; at 50.0 µM,83.8% (active)
same,growth inhibition,[16]; at 100.0 µM,92% (active)
same,growth inhibition,[1]; at 1.2 µM,2%
same,growth inhibition,[1]; at 3.7 µM,6%
same,growth inhibition,[1]; at 11.0 µM,21%
same,growth inhibition,[1]; at 33.0 µM,90% (active)
same,growth inhibition,[1]; at 100.0 µM,95% (active)
same,growth inhibition,[2]; at 1.2 µM,2%
same,growth inhibition,[2]; at 3.7 µM,4%
same,growth inhibition,[2]; at 11.0 µM,29%
same,growth inhibition,[2]; at 33.0 µM,92% (active)
same,growth inhibition,[2]; at 100.0 µM,97% (active)
same,growth inhibition,[3]; at 1.2 µM,-1%
same,growth inhibition,[3]; at 3.7 µM,1%
same,growth inhibition,[3]; at 11.0 µM,14%
same,growth inhibition,[3]; at 33.0 µM,83% (active)
same,growth inhibition,[3]; at 100.0 µM,95% (active)
same,growth inhibition,[4]; [17],0%
same,growth inhibition,[4]; [18],94% (active)
same,growth inhibition,[4]; at 50.0 µM,92.7% (active)
same,growth inhibition,[5]; at 1.2 µM,1%
same,growth inhibition,[5]; at 3.7 µM,4%
same,growth inhibition,[5]; at 11.0 µM,10%
same,growth inhibition,[5]; at 33.0 µM,60%
same,growth inhibition,[5]; at 100.0 µM,90% (active)
